Test results reported in PubChem BioAssay AID1159580 (chemical genetic matrix, 2015).
Among all 5,500 compounds or so, about 2,000 (36%) were called active. Not shown: some 18% with an inconclusive outcome. Rule as the data show it: active = normalized growth mostly below about 0.91 (no sharp cut-off); inconclusive = no clear call, values can overlap the other calls; inactive = mostly above about 0.92. The list shows a part of the results.

Test: chemical genetic growth profiling, strain panel (AID 1159580);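 also: tested at 20 µM; growth read once vehicle control cultures reached saturation at 30 °C; 1 = growth at the plate median or of vehicle wells; lower values mean less growth of the strain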
Settings: growth OD

Measured: normalized growth

CC1=C(/C=C/C(C)=C/C=C/C(C)=C/C=C/C=C(C)/C=C/C=C(C)/C=C/C23OC2(C)CC(O)CC3(C)C)C(C)(C)CC(O)C1 (configuration not stated)
inactive: S. cerevisiae deletion strains, locus YBR021W, strain FUR4, hits give low values 1 | S. cerevisiae deletion strains, locus YBR229C, strain ROT2, hits give low values 1.01 | S. cerevisiae deletion strains, locus YCL029C, strain bik1, hits give low values 1.02 | S. cerevisiae deletion strains, locus YDL035C, strain GPR1, hits give low values 1.01 | S. cerevisiae deletion strains, locus YDL074C, strain BRE1, hits give low values 1.03 | S. cerevisiae deletion strains, locus YDL101C, strain DUN1, hits give low values 1.01 | S. cerevisiae deletion strains, locus YDL185W, strain tfp1, hits give low values 1 | S. cerevisiae deletion strains, locus YDL192W, strain arf1, hits give low values 1 | S. cerevisiae deletion strains, locus YDR101C, strain arx1, hits give low values 1.01 | S. cerevisiae deletion strains, locus YDR162C, strain NBP2, hits give low values 0.997 | S. cerevisiae deletion strains, locus YDR318W, strain mcm21, hits give low values 1.01 | S. cerevisiae deletion strains, locus YDR388W, hits give low values 1.01 | S. cerevisiae deletion strains, locus YDR502C, strain sam2, hits give low values 1.02 | S. cerevisiae deletion strains, locus YEL061C, strain CIN8, hits give low values 1.01 | S. cerevisiae deletion strains, locus YER110C, hits give low values 1.02 | S. cerevisiae deletion strains, locus YER155C, strain BEM2, hits give low values 1.01 | S. cerevisiae deletion strains, locus YER167W, strain BCK2, hits give low values 1.02 | S. cerevisiae deletion strains, locus YGL078C, strain dbp3, hits give low values 0.995 | S. cerevisiae deletion strains, locus YGL086W, strain mad1, hits give low values 1.05 | S. cerevisiae deletion strains, locus YGL248W, strain PDE1, hits give low values 1 | S. cerevisiae deletion strains, locus YGR135W, strain pre9, hits give low values 0.982 | S. cerevisiae deletion strains, locus YGR252W, strain gcn5, hits give low values 0.987 | S. cerevisiae deletion strains, locus YHR030C, strain SLT2, hits give low values 1.01 | S. cerevisiae deletion strains, locus YHR079C, strain IRE1 (second series), hits give low values 1 | S. cerevisiae deletion strains, locus YHR094C, strain hxt1, hits give low values 1.01 | S. cerevisiae deletion strains, locus YHR129C, strain ARP1, hits give low values 1.02 | S. cerevisiae deletion strains, locus YHR200W, strain rpn10, hits give low values 1.01 | S. cerevisiae deletion strains, locus YIL066C, strain RNR3, hits give low values 1.01 | S. cerevisiae deletion strains, locus YIL073C, strain SPO22, hits give low values 1.1 | S. cerevisiae deletion strains, locus YIL125W, strain kgd1, hits give low values 1.01 | S. cerevisiae deletion strains, locus YIR030C, strain dcg1, hits give low values 1.01 | S. cerevisiae deletion strains, locus YJL095W, strain BCK1, hits give low values 0.998 | S. cerevisiae deletion strains, locus YJL134W, strain LCB3, hits give low values 1.01 | S. cerevisiae deletion strains, locus YJL168C, strain set2, hits give low values 1.01 | S. cerevisiae deletion strains, locus YJL187C, strain SWE1 (second series), hits give low values 1 | S. cerevisiae deletion strains, locus YJR043C, strain POL32, hits give low values 0.999 | S. cerevisiae deletion strains, locus YKL009W, strain mrt4, hits give low values 1.03 | S. cerevisiae deletion strains, locus YKL068W, hits give low values 1 | S. cerevisiae deletion strains, locus YKL085W, strain MDH1 (second series), hits give low values 1.01 | S. cerevisiae deletion strains, locus YKL085W, strain MDH1, hits give low values 1.01 | S. cerevisiae deletion strains, locus YKL190W, strain CNB1, hits give low values 1.01 | S. cerevisiae deletion strains, locus YKR001C, strain vps1, hits give low values 1.04 | S. cerevisiae deletion strains, locus YLR039C, strain RIC1, hits give low values 1.01 | S. cerevisiae deletion strains, locus YLR058C, strain SHM2, hits give low values 1.01 | S. cerevisiae deletion strains, locus YLR102C, strain apc9, hits give low values 1.02 | S. cerevisiae deletion strains, locus YLR262C, strain YPT6, hits give low values 0.973 | S. cerevisiae deletion strains, locus YLR268W, strain sec22, hits give low values 1.02 | S. cerevisiae deletion strains, locus YLR330W, strain CHS5, hits give low values 1.02 | S. cerevisiae deletion strains, locus YLR342W, strain FKS1 (second series), hits give low values 1.06 | S. cerevisiae deletion strains, locus YLR371W, strain rom2, hits give low values 1.01 | S. cerevisiae deletion strains, locus YLR418C, strain cdc73, hits give low values 1 | S. cerevisiae deletion strains, locus YML016C, strain PPZ1, hits give low values 1.01 | S. cerevisiae deletion strains, locus YML032C, strain rad52, hits give low values 1 | S. cerevisiae deletion strains, locus YML124C, strain tub3, hits give low values 1 | S. cerevisiae deletion strains, locus YMR078C, strain ctf18, hits give low values 1.02 | S. cerevisiae deletion strains, locus YMR223W, strain ubp8, hits give low values 1.01 | S. cerevisiae deletion strains, locus YMR263W, strain SAP30, hits give low values 1.01 | S. cerevisiae deletion strains, locus YMR307W, strain GAS1, hits give low values 1.02 | S. cerevisiae deletion strains, locus YNL067W, strain RPL9B, hits give low values 1 | S. cerevisiae deletion strains, locus YNL153C, strain GIM3, hits give low values 0.994 | S. cerevisiae deletion strains, locus YNL233W, strain BNI4, hits give low values 1.02 | S. cerevisiae deletion strains, locus YNL250W, strain rad50, hits give low values 1.01 | S. cerevisiae deletion strains, locus YNL271C, strain bni1, hits give low values 1 | S. cerevisiae deletion strains, locus YNL298W, strain CLA4, hits give low values 0.991 | S. cerevisiae deletion strains, locus YNL307C, strain MCK1, hits give low values 1.01 | S. cerevisiae deletion strains, locus YNL322C, strain KRE1, hits give low values 1.01 | S. cerevisiae deletion strains, locus YNR052C, strain pop2, hits give low values 1 | S. cerevisiae deletion strains, locus YOL006C, strain TOP1, hits give low values 1.11 | S. cerevisiae deletion strains, locus YOL012C, strain htz1 0.925 | S. cerevisiae deletion strains, locus YOL147C, strain pex11, hits give low values 1.01 | S. cerevisiae deletion strains, locus YOR061W, strain CKA2, hits give low values 1.02 | S. cerevisiae deletion strains, locus YOR069W, strain VPS5, hits give low values 1.02 | S. cerevisiae deletion strains, locus YOR136W, strain idh2, hits give low values 1 | S. cerevisiae deletion strains, locus YOR144C, strain elg1, hits give low values 0.998 | S. cerevisiae deletion strains, locus YOR184W, strain ser1, hits give low values 1.03 | S. cerevisiae deletion strains, locus YOR316C, strain cot1, hits give low values 1.03 | S. cerevisiae deletion strains, locus YPR119W, strain clb2, hits give low values 0.994 | S. cerevisiae deletion strains, locus YPR141C, strain kar3, hits give low values 1.01 | S. cerevisiae deletion strains, locus YPR163C, strain tif3, hits give low values 1.01 | S. cerevisiae deletion strains, locus YPR167C, strain met16, hits give low values 1.01 | S. cerevisiae deletion strains, strain wtn01, hits give low values 1.02 | S. cerevisiae strains, strain wild type, hits give low values 1.01
